Source: PubChem (National Center for Advancing Translational Sciences (NCATS))
ELG1 DNA repair – ELG1-dependent DNA repair inhibition; AID 504467; HEK293T ELG1-luciferase reporter, luminescence, 16 h; DNA damage induced by 5-fluorouridine; Potency, µM (series often up to 46.1 µM), for the others: at the top dose activity change, negative = inhibition, most hits filed as inhibitors; 330,000 compounds, 2.3% hits; also: potency is read from the fitted curve at half-maximal effect; nearly all actives have a fitted effect of over 55% in size
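5-Fluorouridine DNA damage + compound/DMSO, 2,000 cells/well, 16 h, 37 °C/5% CO2. ONE-Glo, 30 min RT, luminescence. Readout = decrease in reporter signal.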
TDP1 cell CPT – growth inhibition of DT40 Tdp1-/-;hTDP1 cells with camptothecin (screen for TDP1 inhibitors). chicken DT40 Tdp1-/-;hTDP1 cells + 20 nM CPT, ATP luminescence, 48 h. Potency, µM (titrated, usually from 46.2 µM), for the others: at the highest dose activity change, negative = growth inhibition, hits mostly inhibitors. 420,000 compounds, 12% hits; also: potency is read from the fitted curve at half-maximal effect; nearly all actives have a fitted effect of over 55% in size
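Cell growth measured by CellTiter-Glo luminescence after a minimum 48 h, 37 C compound exposure with 20 nM CPT in Tdp1-knockout DT40 cells stably expressing hTDP1, seeded 400/well; qHTS titration format.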
DT40 TDP1 no CPT – qHTS for Inhibitors of human tyrosyl-DNA phosphodiesterase 1 (TDP1): qHTS in cells in absence of CPT; DT40 Tdp1-/- hTDP1 cells, no CPT, ATP luminescence, 48 h; Potency, µM (series often up to 46.2 µM), inactives show at the top dose activity change, negative = growth inhibition, hits mostly inhibitors; 420,000 compounds, 15% hits; also: potency is read from the fitted curve at half-maximal effect; nearly all actives have a fitted effect of over 55% in size
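Compound effects on proliferation are scored in DT40 Tdp1-/-;hTDP1 cells in the absence of CPT. ATP levels (CellTiter-Glo luminescence) are recorded after a ≥48 hr, 37 °C incubation.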
HT1080 IDH1KD tx – HT-1080 IDH1 knockdown cell toxicity (counter line). HT-1080 IDH1 knockdown viability, ATP luminescence, 48 h. Potency, µM (highest dose often 46.1 µM), for inactives: top-dose activity, negative = toxicity, actives largely listed as cytotoxic. 360,000 compounds, 2% hits. AID 686971;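 also: potency is read from the fitted curve at half-maximal effect; 0% = DMSO wells and -100% = cell-free medium wells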
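After a 2 h attachment period, IDH1KD HT-1080 cells took pin-transferred compound for 48 h at 37 °C; ATP-based luminescence after 10 min room-temperature reagent incubation reported viability.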
IL-1B inflam inh – inflammasome signaling inhibition, IL-1 beta readout; THP-1 LPS/ATP IL-1B secretion, AlphaLISA, 16 h; active compounds read low; activity change, % at 57.5 µM; 360,000 compounds, 4.7% hits; AID 743279; in the data active = activity change below about -50%; inconclusive = mostly about -30% to -49%
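THP-1 cells pretreated 1 hr with compounds (up to 57.5 uM final), then stimulated with LPS (250 ng/mL final) plus ATP (1.25 mM final); secreted IL-1B measured by AlphaLISA after 16 hr, decreased signal indicating inhibition.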
HT1080NT lethal – kills 2HG-producing HT-1080-NT fibrosarcoma cells; HT-1080-NT fibrosarcoma viability, CellTiter-Glo ATP luminescence, 48 h; Potency, µM (titrated, usually from 46.1 µM), inactives show at the top dose activity, negative = less viability, actives largely listed as cytotoxic; 360,000 compounds, 1.6% hits; AID 686970;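 also: NT is the 2HG producing partner of a matched IDH1 knockdown line; potency is read from the fitted curve at half-maximal effect; 0% = DMSO-treated cells and -100% = media-only wells without cells; nearly all actives have a fitted effect of over 55% in size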
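HT-1080-NT; 750 cells/well; 5% FBS RPMI; 48 h compound, 37 degrees C; CellTiter-Glo luminescence; curve fitting and curve-class assignment.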
* hit, by the source's call; ? = inconclusive; nt = no result given; [ ] = another dose, or the depositor's remark. Shown are actives, neighbours in structure and some others; about 19% of the full set was active somewhere. Unless noted, calls follow the shape of the dose curve; as a rule, active = well fitted curve in the direction sought with a large enough effect; inconclusive = small, poorly fitted or top-dose-only effect, or another doubt; inactive = no such curve, though single readings can be large; an effect the other way counts as inactive or inconclusive. Unless noted, % is scaled to controls: 0 for no effect and ±100 for the full control effect.

SMILES	ELG1 DNA repair	TDP1 cell CPT	DT40 TDP1 no CPT	HT1080 IDH1KD tx	IL-1B inflam inh	HT1080NT lethal
CCCN1CCN(CCCNC(=O)C(CC)n2nc(C)c3sc4ccccc4c3c2=O)CC1 (stereo unspecified)	-12%	-26%	2%	0%	0	-25%
Cc1ccc(/C=C2/C(=O)ON=C2c2ccccc2)o1	?	21µM*	15µM*	0%	-12	-4%
O=C(Oc1ccc(F)cc1C(=O)/C=C/c1cccs1)c1cccc([N+](=O)[O-])c1	?	0.16µM*	0.37µM*	?	?	-37%
CCCCNC(=O)c1cc2nc(-c3ccc(OC)cc3)cc(C(F)(F)F)n2n1	nt	?	26µM*	-5%	-6	-5%
Cc1cc(N2CCCC2)nc(SCC(=O)c2ccccc2)n1	?	?	23µM*	-11%	-17	2%
COC(=O)c1ccccc1S(=O)(=O)N1CCC(C(=O)N2CCC2)CC1	9%	-2%	16%	3%	-1	8%
COc1ccc(CN2C(=O)N(c3cccc(C)c3)C(=O)C2CC(=O)Nc2ccc(F)cc2)cc1OC (stereo unspecified)	nt	-15%	?	nt	nt	nt
Cc1nc2c(cc1C(=O)N/N=C/c1ccc([N+](=O)[O-])cc1)c(=O)n(C)c(=O)n2C	5%	-22%	-23%	12%	0	17%
COCC(=O)N1CCC(Oc2ccc(C(=O)N3CCCCCCC3)cc2)CC1	-1%	?	13µM*	7%	15	4%
C[C@@H]1CCC[C@H](C)N1Cc1nc(Cc2ccccc2Cl)no1	13%	15µM*	?	0%	23	11%
O=C(NCCC1=CCCCC1)c1ccc(-n2cncn2)c([N+](=O)[O-])c1	11%	?	-14%	-9%	3	0%
COc1cccc(C(=O)Nc2sc3c(c2C#N)CCN(C(C)=O)C3)c1	9%	2.1µM*	1.5µM*	2.9µM*	71	2.6µM*
COc1cccc(/C=C/C(=O)c2ccc(NS(=O)(=O)c3ccc(C)cc3)cc2)c1	?	18µM*	21µM*	?	-99*	?
CCc1ccc(-c2nn(CC(=O)NC3CCCCC3)c3c2cnc2ccc(C)cc23)cc1	nt	-10%	-5%	nt	nt	nt
CSc1ccccc1C(=O)N1CCN(c2ccc(F)cc2)CC1	8%	-3%	-13%	-2%	-12	-4%
O=P(O)(O)OC(CO)CO	nt	3%	-1%	nt	nt	nt
CN(C)CCNC(=O)CN1C(=O)COc2ccc(S(=O)(=O)N3CCCC3)cc21	nt	4%	-17%	nt	nt	nt
Cc1cccc(COCC(Cc2ccccc2)N2CCN(C(=O)c3ccc(Cl)c(Cl)c3)CCC2=O)c1 (stereo unspecified)	?	21µM*	?	?	-74*	-27%
COc1cccc(CNC(=O)CCC2CCCN(C(=O)c3cc4ccccc4o3)C2)c1 (stereo unspecified)	14%	?	13µM*	-7%	-90*	-3%
FC(F)(F)c1cnc(-c2cc3c(c(OCC4CCCO4)c2)OCCN(Cc2cccn2-c2nccs2)C3)c(Cl)c1 (stereo unspecified)	nt	15%[9.04 µM]	-7%	nt	nt	nt
CCOC(=O)/C(=N\Nc1cc(Cl)ccc1Cl)N1CCN(CC)CC1	-1%	21µM*	?	?	6	?
COc1ccccc1OCC(=O)NCCCn1ccnc1	13%	-1%	-3%	1%	4	7%
CCCCC[n+]1ccn(C2=C([O-])c3ccccc3C(=O)/C2=N\S(=O)(=O)c2ccc(Br)cc2)c1	?	10µM*	?	-2%	82	-7%
CCCOc1cccc(C(=O)Nc2ccc(CN3CCOCC3)cc2)c1	-2%	-22%	?	-15%	-53*	1%
COCC(C)NC(=O)c1ccccc1OC(C)=O (stereo unspecified)	-2%	-3%	-18%	19%	1	5%
SMILES	ELG1 DNA repair	TDP1 cell CPT	DT40 TDP1 no CPT	HT1080 IDH1KD tx	IL-1B inflam inh	HT1080NT lethal
COc1cccc(N2[C@@H](CC(C)=O)c3cc(C(F)(F)F)ccc3S2(=O)=O)c1	nt	?	?	-6%	-27	-5%
O=C(O)c1ccc2c(c1)S(=O)(=O)c1cc(N3CCN(c4ncccn4)CC3)ccc1C2=O	nt	5%	8%	-2%	29	14%
CCOC(=O)c1c(-c2ccc(Br)cc2)csc1NC(=O)c1ccc(C(C)(C)C)cc1	nt	-7%	2%	nt	nt	nt
CCc1ccc(CN2CCC(C(=O)Nc3ccc(Oc4ccccc4)nc3)CC2)o1	0%	16µM*	23µM*	?	-28	0%
Cc1ccnc(NS(=O)(=O)c2cc(-c3cc(C)no3)ccc2C)c1	nt	0%	-11%	nt	nt	nt
CC(C)Cc1cc(C(=O)NCC2Cc3cc(F)cc(-c4ccccn4)c3O2)no1 (stereo unspecified)	nt	11%[9.04 µM]	-5%	nt	nt	nt
CCCCOCCCNC(=O)C[C@@H]1C[C@@]2(C(=O)OC)CC(C)(C)CC=C2N(Cc2ccc3c(c2)OCO3)C1=O	nt	?	21µM*	?	-11	?
Cc1ccc(S(=O)(=O)c2[nH]c(-c3ccccc3)nc2SCC(=O)O)cc1	nt	-4%	-9%	nt	nt	nt
C[C@H]1CN([C@@H](C)CO)S(=O)(=O)c2ccc(Br)cc2O[C@@H]1CN(C)Cc1cccc(F)c1	nt	16µM*	16µM*	-23%	-26	?
O=C(O)COCc1nc2ccccc2[nH]1	5%	11%	9%	-5%	-6	9%
COc1cc(OC)cc(C(=O)Nc2ccc(N3CCN(C(=O)c4cccs4)CC3)cc2)c1	15µM*	5.8µM*	5.2µM*	-20%	-9	?
CCOC(=O)N1CCC(Nc2cc(C)nc3c(-c4ccccc4OC)c(C)nn23)CC1	?	5.8µM*	9.2µM*	-16%	-12	-6%
CCOC(=O)CNC(=O)C1(/C=C/c2ccccc2)CC(=O)N1c1ccc(C)cc1 (stereo unspecified)	2%	?	-10%	-23%	29	-25%
CC(=O)c1ccc(N2CCN(C(=O)CCCc3nc4ccccc4s3)CC2)cc1	?	12µM*	10µM*	-4%	156	-13%
COc1ccc(OC)c(C2(O)CSC(=Nc3cccnc3)N2Cc2ccco2)c1 (stereo unspecified)	?	15µM*	18µM*	2%	-2	8%
Cc1ccc(C(=O)N2CCC(C(=O)Nc3cccc([N+](=O)[O-])c3)CC2)cc1	12%	-14%	-13%	?	-15	-16%
Oc1ccc(-c2nc3ccccc3nc2-c2ccccc2)cc1	-18%	?	?	-26%	-65*	-24%
